Results from PubChem BioAssay AID431 (Sanford-Burnham Center for Chemical Genomics, 2006).
Hit rate of the full screen: of about 63,000 compounds, about 1,100 (1.7%) were called active.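 Rule for the calls: active = compounds whose percent cytotoxicity in the single-dose primary screen, scaled between solvent and toxic-drug controls, exceeds 50; inactive = the rest.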 Shown is part of a subset that was picked to be rich in actives. Entries with a potency or affinity are not part of this list.

Experiment: cytotoxicity in KRAS-transformed pancreatic duct cells, primary screen, cell-based, fluorescence, HTS (AID 431);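 note: 0% = DMSO solvent wells and 100% = doxorubicin-treated wells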
Conditions: HPDE-C7K KRASV12 cells, Alamar Blue viability, 48 h; at 10 µM; hits give high values

| Structure (SMILES) | cytotoxicity |
| --- | --- |
| O=C1CCCc2c1[nH]c1ccccc21 | -0.9% (inactive) |
| CCCn1c(C)nc2c(c1=O)c1nc3ccccc3nc1n2CCC1=CCCCC1 | 16.1% (inactive) |
| CCN(CC)c1ccc(NC(=O)c2ccccc2F)cc1 | 50.7% (active) |
| COc1cc(Br)cc(CN2CCN(C=O)CC2)c1O | -2.1% (inactive) |
| O=C(O)CCCNc1cc(N2CCC3(CC2)OCCO3)c2noc3c2c1C(=O)c1ccccc1-3 | 40.2% (inactive) |
| Cc1ccccc1CS(=O)(=O)Cc1ccc(C(=O)NCCCN2CCCC2=O)o1 | -10.2% (inactive) |
| CCN(CC)CCN1C(=O)C(=O)/C(=C(/O)c2ccc(Cl)cc2)C1c1ccncc1 (stereo unspecified) | -16.4% (inactive) |
| CCn1c(SCC(=O)Nc2ccc(C(=O)OC)cc2)nnc1-c1cccs1 | -8.2% (inactive) |
| CCOC(=O)c1c(C)oc2c1c(C=NCC1CCCO1)c(O)c1ccccc12 (stereo unspecified) | -16.3% (inactive) |
| c1ccc(Nc2ncnc3c2oc2ccccc23)cc1 | -10% (inactive) |
| COc1ccc(OC)c(NC(=O)c2cc3ccccc3o2)c1 | -12.4% (inactive) |
| CCCCOc1ccc(C(=O)N2CCCCCC2)cc1 | -8.5% (inactive) |
| Cn1c(C(=O)NCCc2c[nH]c3ccccc23)cc2sccc21 | 6.9% (inactive) |
| Cc1cc(C)cc(NC(=O)CSc2nc3c(c(=O)n2C)SC(C)C3)c1 (stereo unspecified) | -5.2% (inactive) |
| Cc1cc(C#N)c(C)n1-c1cc(C(F)(F)F)ccc1N1CCOCC1 | -11.9% (inactive) |
| CCOc1cc(C)c(Cl)cc1S(=O)(=O)n1cnc2ccccc21 | 7.1% (inactive) |
| CCc1ccc(NC(=O)CSC2=C(C#N)C(c3ccco3)C3=C(CCCC3=O)N2)cc1 (stereo unspecified) | 8.2% (inactive) |
| COc1ccc(-c2nnc(Nc3nc4c(OC)cccc4s3)o2)cc1 | 59.3% (active) |
| COc1cc(S(=O)(=O)n2nnc3ccccc32)c(OC)cc1Cl | 59.1% (active) |
| COc1cc(C2CC(=O)c3c([nH]c(C(=O)OCCOC(C)C)c3C)C2)cc(OC)c1OC (stereo unspecified) | 5.8% (inactive) |
| COc1ccc(N2CCN(C(=O)c3cn(C)c(=O)c4c3c3ccccc3n4C)CC2)cc1 | 10.6% (inactive) |
| COc1ccc(NC(=O)CNCCC2=CCCCC2)cc1 | -7.1% (inactive) |
| Cc1cc(Cl)ccc1OCCCC(N)=O | -7% (inactive) |
| CCOC(=O)c1[nH]c2ccc(F)cc2c1NC(=O)CN1CCN(C/C=C/c2ccccc2)CC1 | 65% (active) |
| COc1cccc(N(CC(=O)Nc2ccccc2C)S(C)(=O)=O)c1 | 14.1% (inactive) |
| CCC(c1nc2ccccc2c(=O)n1CCCn1ccnc1)N1C(=O)c2ccccc2C1=O (stereo unspecified) | -3.6% (inactive) |
